# From PubChem BioAssay
# ELG1 genotoxic – qHTS screen for small molecules that induce genotoxicity in human embryonic kidney (HEK293T) cells expressing luciferase-tagged ELG1. HEK293T ELG1-luciferase reporter, luminescence, 16 h. AID 504466, 2011. Potency, µM (titrated, usually from 46 µM), without a hit: at the highest dose activity change, positive = activation, most hits filed as activators. actives 1.3% (n = 330,000); note: % of control where 0% means no effect; nearly all actives have a fitted effect of over 60% in size
#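 Genotoxic stress is detected as increased luminescence from luciferase-tagged ELG1 in HEK293T cells, measured with ONE-Glo after a 16 hr treatment at 37 °C.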
# FLuc counter – qHTS profiling assay for firefly luciferase inhibitor/activator using purifed enzyme and Km concentrations of substrates (counterscreen for miR-21 project). actives 6.9% (n = 360,000). Potency, µM (titrated, usually from 57.5 µM), for inactives: at the top dose activity change, negative = inhibition, hits mostly inhibitors. Luciferin 4-monooxygenase (Photinus pyralis), P08659. purified FLuc, Km substrates, luminescence inhibition;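 note: plate controls were vehicle for no effect and reference inhibitor for full effect; nearly all actives have a fitted effect of over 55% in size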
# Target sequence (P08659 whole entry, looked up): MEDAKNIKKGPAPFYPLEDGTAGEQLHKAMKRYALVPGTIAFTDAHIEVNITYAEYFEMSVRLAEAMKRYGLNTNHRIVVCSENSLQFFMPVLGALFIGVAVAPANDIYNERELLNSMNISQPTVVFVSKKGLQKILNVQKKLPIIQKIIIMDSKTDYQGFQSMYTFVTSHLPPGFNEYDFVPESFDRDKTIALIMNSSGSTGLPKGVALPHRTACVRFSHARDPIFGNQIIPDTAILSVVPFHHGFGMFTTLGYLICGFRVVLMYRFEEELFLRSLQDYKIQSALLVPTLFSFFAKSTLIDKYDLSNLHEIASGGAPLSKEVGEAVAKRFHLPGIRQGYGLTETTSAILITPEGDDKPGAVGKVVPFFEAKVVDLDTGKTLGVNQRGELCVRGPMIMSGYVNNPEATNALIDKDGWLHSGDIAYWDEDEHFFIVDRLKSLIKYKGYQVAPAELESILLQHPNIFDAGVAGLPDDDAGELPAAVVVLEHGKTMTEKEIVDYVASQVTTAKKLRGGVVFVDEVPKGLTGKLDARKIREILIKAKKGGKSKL
#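 Biochemical qHTS of compounds, final roughly 60 µM downward over six points, against 10 nM purified firefly luciferase using Km concentrations of substrates (10 uM D-luciferin, 10 uM ATP) in Tris acetate pH 7.5 buffer; luminescence output.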
# SMN2 splice enh – qHTS Assay for Enhancers of SMN2 Splice Variant Expression; Potency, µM (highest dose often 46.1 µM), inactives show top-dose activity change, positive = activation, most hits filed as activators; HEK293 SMN2-luciferase splicing reporter, luminescence, 30-36 h; actives 2.8% (n = 210,000); AID 1458, 2008; note: % of control where 0% means no effect; nearly all actives have a fitted effect of over 55% in size
#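 HEK293 cells carry an SMN2 minigene-luciferase reporter in which exon 7 inclusion puts luciferase in frame. Cells were seeded at 2000 cells/well, attached for 10-12 hours, then exposed to compounds for 30-36 hours at 37C before ONE-Glo luminescence.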
# KinaseGlo FLuc – Counterscreen for Luciferase (Kinase-Glo TM) Inhibition. AID 1379, 2008. Potency, µM (top dose mostly 38.3 µM), inactives show at the highest dose activity change, negative = inhibition, actives largely listed as inhibitors. Kinase-Glo luciferase, ATP luminescence, 8 min. Luciferin 4-monooxygenase (Photuris pensylvanica), Q27757. actives 0.28% (n = 200,000); note: % is set by controls: 0 for no effect and ±100 for the full control effect; nearly all actives have a fitted effect of over 60% in size
#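 Kinase-Glo luciferase light output from ATP and luciferin was measured with 10 uM ATP, within the enzyme's linear range. Buffer: 50 mM imidazole pH 7.2, 50 mM KCl, 7 mM MgCl2, 0.01% Tween 20, 0.05% BSA; luminescence read after 8 min at ambient temperature.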
# Rab9 prom act – qHTS Assay for Rab9 Promoter Activators | Huh7 Rab9 promoter-luciferase reporter, luminescence, 24 h | Potency, µM (doses to about 9.22 µM), without a hit: at the highest dose activation, negative = inhibition, usual class: activators | actives 2.8% (n = 320,000); note: % of control where 0% means no effect; nearly all actives have a fitted effect of over 60% in size
#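 Quantitative HTS format; Huh7 Rab9-luciferase reporter cells (1500/well) receive compound 2 h post-plating, incubate 24 h at 37 °C, then get luciferase reagent for 10 min before luminescence reading.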
# NPC1 prom act – qHTS Assay for NPC1 Promoter Activators; Huh7 NPC1 promoter luciferase reporter, 24 h; Potency, µM (series often up to 9.22 µM), for the others: at the highest dose activation, actives largely listed as activators; actives 2.4% (n = 320,000); AID 485313, 2010; note: % of control where 0% means no effect; nearly all actives have a fitted effect of over 60% in size
#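 Huh7 reporter cells (NPC1 promoter driving luciferase) are dosed with compound for 24 h at 37 °C, 5% CO2; luciferase detection reagent is then added and luminescence measured after 10 min at ambient temperature.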
# * hit, by the source's call; ? = inconclusive; nt = not tested or not shown; [ ] = dose if it differs, or a comment. Sampled rows, rich in hits. Any-hit rate of the full collection: about 7.5%. Calls come from the whole dose curve; as a rule, active = well fitted curve in the direction sought with a large enough effect; inconclusive = small, poorly fitted or top-dose-only effect, or another doubt; inactive = no such curve, though single readings can be large; an effect the other way counts as inactive or inconclusive. Potency is the fitted concentration of half-maximal effect.
SMILES,ELG1 genotoxic,FLuc counter,SMN2 splice enh,KinaseGlo FLuc,Rab9 prom act,NPC1 prom act
CC(=O)c1cccc(OCc2cc(C(=O)N(C)Cc3cnccn3)no2)c1,?,?,nt,nt,2.5µM*,?
COc1ccccc1NC(=O)CCS(=O)(=O)c1ccc2nc(C)sc2c1,nt,-1%,nt,nt,nt,nt
Cn1c(=Nc2ccccc2)sc2ccccc21,?,21µM*,-20%,-1%,24%,14%
N#CCC(=O)N/N=C\c1cccc(OC/C=C/c2ccccc2)c1,?,13µM*,nt,nt,?,0.56µM*
O=C(/C=C/c1ccco1)Nc1ccc(C(=O)N2CCOCC2)cc1,3%,?,21%,-4%,3%,10%
Cc1cccc(C)c1-n1c(C)cc(/C=N/NC(=O)CSc2ncccn2)c1C,9%,?,-5%[1.84 µM],1%,-2%,2%
Cc1ccc(C2=CC(c3ccccc3F)n3c(nc4ccccc43)N2)cc1C (centres undefined),nt,6µM*,nt,nt,nt,nt
C/C(=N/O)[C@@H]1C[C@H](CC(=O)O)C1(C)C,nt,nt,-14%[9.22 µM],-1%[7.66 µM],nt,nt
COc1ccc(OCc2cc(C(=O)NC(C)Cc3ccccn3)no2)c(Cl)c1 (centres undefined),5%,12µM*,nt,nt,19%,14%
O=C(N/N=C/c1cccc2ccccc12)c1cc(C2CC2)[nH]n1,2%,11µM*,nt,nt,17%,17%
COc1ccccc1-c1noc(-c2cccs2)n1,?,7.6µM*,11µM*,-7%,2.2µM*,1.6µM*
COc1ccc(-c2cc(C(=O)Nc3ccc(S(=O)(=O)Nc4onc(C)c4C)cc3)c3ccccc3n2)cc1,2%,9.5µM*,nt,nt,-3%,2%
O=C(NCCc1ccccc1)c1cccc(N2CCCC2=O)c1,?,2.1µM*,nt,nt,0.32µM*,0.5µM*
CCN(CC)S(=O)(=O)c1nnc(NC(=O)COc2ccc(Cl)cc2)s1,nt,2.4µM*,nt,nt,nt,nt
COc1cccc(/C=C2\Oc3cc(OC(=O)N4CCOCC4)ccc3C2=O)c1,5%,6µM*,nt,nt,22%,20%
CC(OC(=O)c1ccccc1NCCO)C(=O)NC1CCCCC1C (centres undefined),0%,-2%,nt,nt,14%,0%
Cc1ccsc1/C=N/Nc1ccc(C(=O)O)cc1,?,0.27µM*,nt,nt,?,?
COc1ccccc1OCC(=O)NCCSCc1ccccc1Cl,2%,-15%,19%,2%,0%,3%
CCC(CC)C1=NN2C(=N)/C(=C\c3cc(C)n(-c4cccc(C)c4)c3C)C(=O)N=C2S1,0%,-3%,-22%,0%,1%,2%
COc1ccc(C2c3[nH]c4ccccc4c3CC3C(=O)N(CCc4ccc(OC)c(OC)c4)CC(=O)N32)cc1 (centres undefined),nt,nt,-9%,1%,nt,nt
O=C(CSc1nnc(NCc2ccccc2)s1)NC1CCS(=O)(=O)C1 (centres undefined),0%,17µM*,nt,nt,-13%,0%
COc1ccc(-c2cn3nc(N4CCC(C(=O)NCc5cccc(Cl)c5)CC4)sc3n2)cc1,nt,6%,nt,nt,nt,nt
CCOC(=O)c1c(NC(=O)c2cccs2)sc(CC)c1-c1cccs1,-1%,1%,-19%,0%,3%,-3%
CN(C)S(=O)(=O)c1cccc(NC(=O)c2c[nH]c3ccccc23)c1,-12%,21µM*,nt,nt,17%,15%
O=C(O)c1ccc(Nc2nc(-c3ccccc3)cs2)cc1,-2%,0.67µM*,2.5µM*,3%,0.4µM*,0.4µM*
SMILES,ELG1 genotoxic,FLuc counter,SMN2 splice enh,KinaseGlo FLuc,Rab9 prom act,NPC1 prom act
Cc1cccc(C)c1NC(=O)c1oc2ccc3c(c2c1C)C(=O)CC(C)(C)O3,nt,-13%,nt,nt,nt,nt
CCOC(=O)c1c(C)n(-c2ccccc2)c2ccc(OC(=O)c3ccccc3Cl)cc12,nt,6%,-6%,nt,nt,nt
O=C(NN=C(c1ccccc1)c1ccccc1)C(CCl)C1CCCCC1 (centres undefined),3%,-4%,nt,nt,-1%,-1%
COc1ccccc1NCC(=O)c1ccc(C)c(C)c1,0%,17µM*,nt,nt,-1%,2%
CC1CCCCC1NS(=O)(=O)CCNC(=O)c1ccc2c(c1)OCO2 (centres undefined),6%,2%,nt,nt,0%,-3%
O=C(NC(=O)c1ccccc1)C1=C(N2CCCC2)COC1=O,?,?,nt,nt,1.3µM*,2.2µM*
CC(NC(=O)c1ccc(N2Cc3ccccc3Oc3ncccc32)s1)c1ccccc1 (centres undefined),nt,-11%,nt,nt,nt,nt
Cc1ccc(C(=O)Nc2ccc(O)cc2C(=O)O)cc1,-5%,11µM*,-3%,17%,-1%,-4%
Cc1occc1C(=O)Nc1ccc2c(c1)OCCO2,?,8.5µM*,?,7.1µM*,1.3µM*,3.2µM*
Nc1ccc(-c2nc3cc(N)ccc3o2)cc1,5.2µM*,2.7µM*,nt,nt,0.63µM*,0.4µM*
COc1ccc(OC(=O)N2CCOCC2)cc1,6%,1%,nt,nt,12%,4%
CC(=O)c1ccc(NC(=O)Cn2nc(C(F)(F)F)c3c2CCC3)cc1,nt,1%,0%,nt,nt,nt
CC1CCC(NC(=O)COC(=O)c2ccco2)CC1 (centres undefined),-4%,24µM*,nt,nt,-2%,1%
CN1c2ccccc2C(C)(C)C12CC(c1ccc(S(=O)(=O)N3CCCCC3)cc1)=NO2 (centres undefined),-5%,-1%,1.1µM*,2%,8%,-5%
COCCCn1c(=S)[nH]c2sc3c(c2c1=O)CCCS3,-7%,11µM*,-28%,-6%,11%,19%
CCOc1cc(/C=N/NC(=O)c2ccc(N(C)S(=O)(=O)c3ccccc3)cc2)ccc1OC,-11%,2%,nt,nt,1%,2%
O=C(CSc1nccc(=O)[nH]1)N1CCN(c2ccccc2)CC1,1%,-2%,-8%,0%,-5%,0%
CN(C)c1ccc(N=Nc2ccccc2C(=O)OCC(=O)NCC2CCCCC2)cc1,-3%,4.8µM*,24%,-7%,20%,8%
CC(C)(C)c1ccc(C(=O)N2CCC(C(=O)NCC3CCCO3)CC2)cc1 (centres undefined),8%,?,11µM*,0%,?,28%
O=C(NCCc1c[nH]c2ccccc12)c1ccc(Br)o1,5%,nt,nt,nt,nt,nt
O=C(CN1C(=O)/C(=C/c2ccc(C(F)(F)F)cc2)Sc2ccccc21)NCCCN1CCOCC1,1%[9.26 µM],?,nt,nt,-1%,-4%
